From PubChem BioAssay AID2284197 (EPA ToxCast)
Calls of active or inactive are those of the source. How the source made its calls: active means hit-call score of the fitted dose curve at least 0.9, where 1 is the maximum; inactive means score below 0.9.

target: human Thyroid Hormone Receptor Alpha (TRa) Agonism, THRA (gene 7067) (UniProt P10827); experiment: ERF_TW_NR_COA_hTHRA: Eurofins (ERF) Nuclear Receptor (NR) Functional Coactivator Assay for human Thyroid Hormone Receptor Alpha (TRa) Agonism
Method: ERF_TW_NR_COA_hTHRA is a biochemical, single-readout assay that uses extracted gene-proteins in a cell-free assay. Measurements were taken 0.5 hour after chemical dosing in a 96-well plate. See TRalpha Human Thyroid Hormone NHR Functional Agonist Coactivator Assay, Panlabs.ERF_TW_NR_COA_hTHRA is an assay component calculated from the ERF_TW_NR_COA_hTHRA assay. It is designed to measure TR-FRET using a type of inducible reporter as detected by fluorescence intensity of 7-hydroxy-coumarin with FRET: TR-FRET technology.Data from the assay component ERF_TW_NR_COA_hTHRA_Agonist was analyzed at the assay endpoint, ERF_TW_NR_COA_hTHRA_Agonist, in the positive analysis fitting direction relative to DMSO as the negative control and baseline of activity. Using a type of agonist, gain-of-signal activity can be used to understand changes in protein-protein interaction as they relate to gene THRA. […]
Test compound and/or vehicle is incubated with the 0.25 nM TR alpha LBD-GST and coactivator peptide for 30 minutes at RT. Determination of the amount of complex formed is read spectrofluorimetrically (excitation: 337 nm, emission: 520/490 nm). Test compound-induced increase of fluorescence by 50 percent or more relative to the 0.1 uM T3 response indicates possible TR alpha receptor agonist activity.

Sequence of human Thyroid Hormone Receptor Alpha (TRa) Agonism, THRA (gene 7067) (P10827 whole entry, looked up): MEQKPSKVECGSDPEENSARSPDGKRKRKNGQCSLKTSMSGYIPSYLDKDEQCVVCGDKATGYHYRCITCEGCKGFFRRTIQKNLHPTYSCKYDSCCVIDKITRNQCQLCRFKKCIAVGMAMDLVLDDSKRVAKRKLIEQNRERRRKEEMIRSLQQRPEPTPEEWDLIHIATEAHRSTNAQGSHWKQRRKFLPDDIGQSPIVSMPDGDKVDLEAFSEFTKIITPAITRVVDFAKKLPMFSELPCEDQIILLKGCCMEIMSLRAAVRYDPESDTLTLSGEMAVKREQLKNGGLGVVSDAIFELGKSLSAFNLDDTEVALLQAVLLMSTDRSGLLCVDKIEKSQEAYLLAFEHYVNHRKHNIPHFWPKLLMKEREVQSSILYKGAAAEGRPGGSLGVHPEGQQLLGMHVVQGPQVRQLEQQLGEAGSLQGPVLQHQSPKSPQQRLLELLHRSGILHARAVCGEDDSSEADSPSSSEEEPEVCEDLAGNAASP

Row | Compound | outcome
1 | O=C(/C=C/c1ccc(O)cc1)CC(=O)/C=C/c1ccc(O)cc1 | inactive
2 | COc1cc(CCC(=O)CC(=O)CCc2ccc(O)c(OC)c2)ccc1O | inactive
